# From PubChem BioAssay (EPA / NIEHS)
# Activity calls are given as the source filed them. The calls were made as follows: active = hit-call score of the fitted dose curve at least 0.9, where 1 is the maximum; inactive = score below 0.9.
# How the values were obtained:
# [1] = APR_HepG2_CellLoss_72hr: Apredica 72-hour HepG2 Assay for Cell Loss (AID 2282915); details: high-content imaging
# How it was run: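 HepG2 cells were exposed for 72 hr to compounds at 0.39–200 uM (ten concentrations, duplicate) in 0.5% v/v final DMSO. Nuclei were stained with Hoechst 33342 after 3.7% formaldehyde fixation, imaged at 20x, and counted; fits bidirectional versus DMSO.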
# [2] = APR_HepG2_MitoMembPot_72hr: Apredica 72-hour HepG2 Assay for Mitochondrial Membrane Potential (AID 2282917); details: imaging, actives raise or lower the signal
# How it was run: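 HepG2 cells exposed 72 h to compounds at 0.39–200 uM (0.5% v/v DMSO, duplicates); MitoTracker Red CMXRos 250 nM loaded 30 min before 3.7% formaldehyde fixation, imaged by HCS fluorescence. Bidirectional fit versus DMSO.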
# [3] = APR_HepG2_MitoticArrest_72hr: Apredica 72-hour HepG2 Assay for Mitotic Arrest (AID 2282918); details: high-content imaging, actives raise or lower the signal
# How it was run: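 Mitotic arrest in HepG2 is scored from phospho-histone H3 staining after 72 hr dosing across 0.39–200 uM, with DMSO at 0.5% v/v. Nuclei are identified by Hoechst 33342 and fluorescence intensity is quantified per cell.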
# [4] = APR_HepG2_MicrotubuleCSK_72hr: Apredica 72-hour HepG2 Assay for Microtubule CSK Stabilty (AID 2282919); details: HepG2 microtubule cytoskeleton, high-content imaging, actives raise or lower the signal
# How it was run: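 Ten-point dosing (0.39–200 uM, 0.5% DMSO) of HepG2 for 72 hr, with taxol as the cytoskeletal positive control. The cells were formaldehyde-fixed and then stained with alpha-tubulin/Cy5 and Hoechst. Imaging at 20x used a −2 um Z offset for tubulin.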
# [5] = APR_HepG2_P-H2AX_24hr: Apredica 24-hour HepG2 Assay for H2AX Phosphorylation (AID 2282920); details: high-content imaging, actives raise or lower the signal
# How it was run: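 Signal comes from a FITC-labeled secondary detecting phospho-histone H2A.x in fixed HepG2 cells, quantified by automated imaging at 20x. Dosing ran 24 hr across 0.39–200 uM with 0.5% v/v DMSO.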
# [6] = APR_HepG2_StressKinase_72hr: Apredica 72-hour HepG2 Assay for Stress Kinase (AID 2282921); details: HepG2 stress kinase (phospho-c-Jun) imaging, actives raise or lower the signal
# How it was run: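 Stress kinase signal is phospho-c-Jun immunofluorescence (1:500 primary, Cy3 secondary) in fixed, permeabilized human HepG2 cells imaged at 20x. Exposure lasted 72 hr over ten concentrations from 0.39 to 200 uM, 0.5% DMSO, in duplicate. Bidirectional fit versus DMSO.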
# [7] = APR_HepG2_StressKinase_24hr: Apredica 24-hour HepG2 Assay for Stress Kinase (AID 2282922); details: HepG2 stress kinase (phospho-c-Jun) imaging, actives raise or lower the signal
# How it was run: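 After 24 hr compound treatment (up to 200 uM, final DMSO 0.5% v/v), HepG2 cells are fixed and multiplex-labeled; phospho-c-Jun intensity is captured by high-content fluorescence imaging and analyzed relative to DMSO.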
# [8] = APR_HepG2_p53Act_72hr: Apredica 72-hour HepG2 Assay for p53 Activation (AID 2282923); details: high-content imaging, actives raise or lower the signal;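 also: average cellular p53 protein immunofluorescence intensity in HepG2 cells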
# How it was run: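 After 72 h with compound (ten points, 0.39 to 200 uM, final DMSO 0.5% v/v), fixed HepG2 cells were labelled with sheep anti-p53 and Hoechst 33342 and imaged; gain or loss versus DMSO scored.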
# [9] = APR_HepG2_MitoMass_72hr: Apredica 72-hour HepG2 Assay for Mitochondrial Mass (AID 2282924); details: high-content imaging, actives raise or lower the signal;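 also: MitoTracker Red CMXRos stain intensity per cell imaged as mitochondrial mass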
# How it was run: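 Steps: treat HepG2 72 hr (0.39–200 uM, duplicate wells); load MitoTracker Red CMXRos, 250 nM, 30 min; fix with 3.7% formaldehyde, permeabilise with 0.5% Triton X-100; capture images, nuclei via Hoechst 33342; fit bidirectionally against DMSO.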
smiles,measurement,setting,value
ClC(Cl)(Cl)c1ccccc1,outcome,[1],inactive
same,outcome,[2],inactive
same,outcome,[3],inactive
same,outcome,[4],inactive
same,outcome,[5],inactive
same,outcome,[6],inactive
same,outcome,[7],inactive
same,outcome,[8],inactive
same,outcome,[9],inactive
CCOP(=S)(OCC)SCSCC,outcome,[1],inactive
same,outcome,[2],inactive
same,outcome,[3],inactive
same,outcome,[4],inactive
same,AC50,[5],107 µM (active)
same,outcome,[6],inactive
same,outcome,[7],inactive
same,outcome,[9],inactive
CC(C)(C)c1ccc(O)cc1,outcome,[1],inactive
same,outcome,[2],inactive
same,outcome,[3],inactive
same,outcome,[5],inactive
same,outcome,[6],inactive
same,outcome,[7],inactive
same,outcome,[8],inactive
same,outcome,[9],inactive
O=C(O)C(Cl)Cl,outcome,[1],inactive
same,outcome,[2],inactive
same,outcome,[3],inactive
same,outcome,[4],inactive
same,outcome,[5],inactive
same,outcome,[6],inactive
same,outcome,[7],inactive
same,outcome,[9],inactive
O=C(O)C1C(C(=O)O)C2(Cl)C(Cl)=C(Cl)C1(Cl)C2(Cl)Cl (configuration not stated),outcome,[1],inactive
same,outcome,[5],inactive
same,outcome,[6],inactive
same,outcome,[7],inactive
same,outcome,[8],inactive
CSC(C)(C)C=NO,outcome,[1],inactive
same,outcome,[2],inactive
same,outcome,[3],inactive
same,outcome,[4],inactive
same,outcome,[5],inactive
same,outcome,[6],inactive
same,outcome,[7],inactive
same,outcome,[9],inactive
COCCOCCO,outcome,[1],inactive
same,outcome,[2],inactive
same,outcome,[3],inactive
same,outcome,[4],inactive
same,outcome,[5],inactive
same,outcome,[6],inactive
same,outcome,[7],inactive
same,outcome,[9],inactive
CCOS(=O)(=O)OCC,outcome,[1],inactive
same,outcome,[2],inactive
same,outcome,[3],inactive
same,outcome,[4],inactive
same,outcome,[5],inactive
same,outcome,[6],inactive
same,outcome,[7],inactive
same,outcome,[8],inactive
same,outcome,[9],inactive
Nc1cc2c3c(c1)C(c1ccccc1)=N[C@@H](NC(=O)c1cccnc1)C(=O)N3CC2,outcome,[1],inactive
same,outcome,[2],inactive
same,outcome,[3],inactive
same,outcome,[4],inactive
same,outcome,[5],inactive
same,outcome,[6],inactive
same,outcome,[7],inactive
same,outcome,[9],inactive
O=[N+]([O-])c1ccc(Cl)c(Cl)c1,outcome,[1],inactive
same,outcome,[2],inactive
same,outcome,[3],inactive
same,outcome,[4],inactive
same,outcome,[5],inactive
same,outcome,[6],inactive
same,outcome,[7],inactive
same,outcome,[9],inactive
CCCCc1ccccc1,outcome,[1],inactive
same,outcome,[2],inactive
same,outcome,[3],inactive
same,outcome,[4],inactive
same,outcome,[5],inactive
same,outcome,[6],inactive
same,outcome,[7],inactive
same,outcome,[9],inactive
CC(Cl)(Cl)C(=O)O,outcome,[1],inactive
same,outcome,[2],inactive
same,outcome,[3],inactive
same,outcome,[4],inactive
same,outcome,[5],inactive
same,outcome,[6],inactive
same,outcome,[7],inactive
same,outcome,[9],inactive
CCCCN(CCCC)SN(C)C(=O)Oc1cccc2c1OC(C)(C)C2,AC50,[1],56.8 µM (active)
same,outcome,[2],inactive
same,AC50,[3],54.1 µM (active)
same,AC50,[4],97.1 µM (active)
same,AC50,[5],66.8 µM (active)
same,outcome,[6],inactive
same,outcome,[7],inactive
same,outcome,[9],inactive
Cc1ccc(O)cc1C,outcome,[1],inactive
same,outcome,[2],inactive
same,outcome,[3],inactive
same,outcome,[5],inactive
same,outcome,[6],inactive
same,outcome,[7],inactive
same,outcome,[8],inactive
same,outcome,[9],inactive
Cc1ccc([N+](=O)[O-])cc1C,outcome,[1],inactive
same,outcome,[2],inactive
same,outcome,[3],inactive
same,outcome,[4],inactive
same,outcome,[5],inactive
same,outcome,[6],inactive
same,outcome,[7],inactive
same,outcome,[9],inactive
CCCCCCCc1ccc(O)cc1,outcome,[1],inactive
same,outcome,[2],inactive
same,outcome,[3],inactive
same,outcome,[4],inactive
same,outcome,[5],inactive
same,outcome,[6],inactive
same,outcome,[7],inactive
same,outcome,[9],inactive
c1ccc2c(c1)Nc1ccccc1S2,AC50,[1],47 µM (active)
same,AC50,[2],123 µM (active)
same,outcome,[3],inactive
same,outcome,[4],inactive
same,outcome,[5],inactive
same,outcome,[6],inactive
same,outcome,[7],inactive
same,outcome,[8],inactive
same,outcome,[9],inactive
CN(C)C(=O)Cl,outcome,[1],inactive
same,outcome,[2],inactive
same,outcome,[3],inactive
same,outcome,[4],inactive
same,outcome,[5],inactive
same,outcome,[6],inactive
same,outcome,[7],inactive
same,outcome,[9],inactive
CCC(C)(C)c1ccc(O)cc1,AC50,[1],108 µM (active)
same,AC50,[2],56.4 µM (active)
same,AC50,[3],121 µM (active)
same,outcome,[4],inactive
same,outcome,[5],inactive
same,outcome,[6],inactive
same,outcome,[7],inactive
same,AC50,[8],105 µM (active)
same,AC50,[9],88 µM (active)
CCNc1nc(Cl)nc(NC(C)(C)C)n1,outcome,[1],inactive
same,outcome,[2],inactive
same,outcome,[3],inactive
same,outcome,[4],inactive
same,outcome,[5],inactive
same,outcome,[6],inactive
same,outcome,[7],inactive
same,outcome,[9],inactive
c1cc2c3c(cccc3c1)CC2,outcome,[1],inactive
same,outcome,[5],inactive
same,outcome,[6],inactive
same,outcome,[7],inactive
same,outcome,[8],inactive
ClC(Cl)c1ccccc1,outcome,[1],inactive
same,outcome,[2],inactive
same,outcome,[3],inactive
same,outcome,[4],inactive
same,outcome,[5],inactive
same,outcome,[6],inactive
same,outcome,[7],inactive
same,outcome,[9],inactive
CCOP(=S)(Oc1ccc([N+](=O)[O-])cc1)c1ccccc1 (configuration not stated),AC50,[1],27.7 µM (active)
same,outcome,[2],inactive
same,outcome,[3],inactive
same,outcome,[4],inactive
same,outcome,[5],inactive
same,outcome,[6],inactive
same,outcome,[7],inactive
same,outcome,[9],inactive
